Laboratory results published in PubChem BioAssay.
The source made the active and inactive calls.

Tests used:
Albumin (Bos taurus) = Albumin (Bos taurus) (UniProt P02769); assay: compounds binding labelled BSA control protein – biochemical, small-molecule microarray, Alexa647 label, 635/667 nm fluorescence, artefact control for SMM control protein annotation, profiling panel (AID 1118); conditions: BSA-A647 binding, fluorescence 635 nm, higher = more signal;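 also: score merges 667 nm emission intensity and signal-to-noise per printed compound spot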
[1] = probe aXIP binding to arrayed compounds – biochemical, NeuroSMM set, 635/667 nm fluorescence, primary screen (AID 1119); conditions: small-molecule microarray, higher = more signal, called active from +8 up or from −8 down;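 also: probe is the protein aXip251-270 applied at 1 µg/mL to compound-printed slides; binding of probe to printed compounds measured as 667 nm fluorescence plus signal to noise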
[2] = probe aNOTCH3 binding on compound microarray – biochemical, small-molecule microarray, 635/667 nm fluorescence, primary screen (AID 1120); conditions: higher = more signal;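 also: probe is a biotin-tagged antibody raised against NOTCH3 rather than NOTCH3 protein; score merges spot fluorescence near 667 nm with spot signal to noise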
[3] = probe aNOTCH2 binding on compound microarray – biochemical, small-molecule microarray, 635/667 nm fluorescence, primary screen (AID 1121); conditions: higher = more signal;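 also: score merges feature fluorescence read at 667 nm with its signal to noise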
[4] = molecular target: Carbonic anhydrase 2 (Homo sapiens) (UniProt P00918); assay: compounds binding carbonic anhydrase 2 – biochemical, small-molecule microarray, Alexa647-labelled CAII, profiling panel (AID 1122); conditions: CAII-A647 binding fluorescence, higher = more signal
[5] = COS7 lysate on small-molecule microarray, probe aHis, 635 nm (AID 1123); conditions: COS7 cell lysate, fluorescence, higher = more signal;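 also: z-score combines 667nm fluorescence intensity with signal-to-noise per printed compound spot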
[6] = probe aLAP1 signal on lysate-treated microarray – cell lysate, small-molecule microarray, COS7 lysate, primary screen (AID 1124); conditions: probe aLAP1, fluorescence, higher = more signal;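 also: lysate comes from COS7 cells expressing LAP1 and is applied at 0.3 µg/mL; score merges spot fluorescence near 667 nm with signal-to-noise over triplicate slides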
Sam68 (KHDRBS1) = assay: compounds binding KHDRBS1 protein – biochemical, small-molecule microarray, 635 nm fluorescence, primary screen (AID 1125); conditions: higher = more signal;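 also: score merges 667 nm channel intensity with signal to noise over triplicate slides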
[7] = system: Chordin-like protein 2 (CHRDL2); assay: compounds binding chordin-like 2 – biochemical, small-molecule microarray, 635 nm fluorescence, primary screen (AID 1126); conditions: fluorescence 635 nm, higher = more signal;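 also: printed compound slides probed with Chrdl2 protein at 4 µg/mL for 1 h at 4 C; score merges 667 nm emission intensity with signal to noise over three replicate slides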
[8] = molecular target: Concanavalin-A (Canavalia ensiformis) (UniProt P02866); assay: compounds binding concanavalin A lectin – biochemical, small-molecule microarray, Alexa647 label, 635 nm, artefact control for SMM control protein annotation, primary screen (AID 1127); conditions: ConA-A647 binding fluorescence, higher = more signal;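 also: z combines 667 nm emission intensity with signal-to-noise across three replicate slides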
[9] = compounds binding Alexa647 anti-His antibody – biochemical, small-molecule microarray, 635 nm fluorescence, artefact control for SMM control protein annotation, primary screen (AID 1128); conditions: higher = more signal;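 also: score merges feature fluorescence with signal-to-noise for each printed compound spot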
[10] = system: Human papillomavirus type 1a E7 protein (residues 1-88); assay: HPV1a E7 small-molecule binders, primary screen, biochemical, small-molecule microarray, residues 1-88, 635 nm (AID 1129); conditions: small-molecule microarray binding, fluorescence 635 nm; higher = more signal
[11] = molecular target: Focal adhesion kinase 1 (Homo sapiens) (UniProt Q05397); assay: PTK2 protein binding on printed compound slides – biochemical, small-molecule microarray, 635/667 nm fluorescence, BSA, DTT, primary screen (AID 1130); conditions: 635 nm fluorescence, higher = more signal;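 also: composite of spot emission at 667 nm and signal to noise over triplicate slides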
[12] = system: Fibrinogen (Alexa647-labelled); assay: Alexa647-fibrinogen binding to printed small molecules – biochemical, small-molecule microarray, 635/667 nm fluorescence, artefact control for SMM control-protein annotation, profiling panel (AID 1131); conditions: fibrinogen-A647 binding fluorescence, higher = more signal;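 also: z-score merges 667 nm fluorescence with per-spot signal-to-noise over triplicate slides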
[13] = molecular target: Follistatin (Homo sapiens) (UniProt P19883); assay: FST protein binding to printed compounds – biochemical, small-molecule microarray, 635/667 nm fluorescence, primary screen (AID 1132); conditions: 635 nm fluorescence, higher = more signal
[14] = molecular target: Fibroblast growth factor 2 (Homo sapiens) (UniProt P09038); assay: basic fibroblast growth factor binding to printed compounds – biochemical, small-molecule microarray, 635/667 nm fluorescence, primary screen (AID 1133); conditions: FGF2, fluorescence 635/667, higher = more signal
[15] = JC-1 mitochondrial potential readout, lung cancer cells – cell-based, A549, JC-1 fluorescence, basal, 24 h, 100 nL, profiling panel (AID 1138); conditions: higher = more signal;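 also: A549 lung adenocarcinoma cells under basal conditions with no added stimulus; test concentration not given here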
Lefty1 = Lefty1 protein binding to printed compounds – biochemical, small-molecule microarray, 635/667 nm fluorescence, primary screen (AID 1139); conditions: fluorescence 635/667, higher = more signal
[16] = system: wheat germ agglutinin (Triticum aestivum), Alexa647-labelled; assay: Alexa647-WGA lectin binding to printed small molecules – biochemical, small-molecule microarray, 635/667 nm fluorescence, artefact control for SMM control-protein annotation, profiling panel (AID 1140); conditions: WGA-A647 binding, 635 nm fluorescence, higher = more signal;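 also: score merges 667 nm feature emission with signal to noise over triplicate slides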
[17] = molecular target: Luciferin 4-monooxygenase (Photinus pyralis) (UniProt P08659); assay: inhibition of purified Photinus pyralis luciferase – biochemical, luminescence, purified enzyme, 2006 set, primary screen (AID 1141); conditions: purified firefly luciferase, SteadyGlo luminescence, 30 min; higher = more signal, called active from +8 up or from −8 down;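 also: cell-free assay with purified firefly luciferase at 100 ng per well in PBS; test concentration not given here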
Luciferin 4-monooxygenase (Photinus pyralis), sequence (P08659 whole entry, looked up): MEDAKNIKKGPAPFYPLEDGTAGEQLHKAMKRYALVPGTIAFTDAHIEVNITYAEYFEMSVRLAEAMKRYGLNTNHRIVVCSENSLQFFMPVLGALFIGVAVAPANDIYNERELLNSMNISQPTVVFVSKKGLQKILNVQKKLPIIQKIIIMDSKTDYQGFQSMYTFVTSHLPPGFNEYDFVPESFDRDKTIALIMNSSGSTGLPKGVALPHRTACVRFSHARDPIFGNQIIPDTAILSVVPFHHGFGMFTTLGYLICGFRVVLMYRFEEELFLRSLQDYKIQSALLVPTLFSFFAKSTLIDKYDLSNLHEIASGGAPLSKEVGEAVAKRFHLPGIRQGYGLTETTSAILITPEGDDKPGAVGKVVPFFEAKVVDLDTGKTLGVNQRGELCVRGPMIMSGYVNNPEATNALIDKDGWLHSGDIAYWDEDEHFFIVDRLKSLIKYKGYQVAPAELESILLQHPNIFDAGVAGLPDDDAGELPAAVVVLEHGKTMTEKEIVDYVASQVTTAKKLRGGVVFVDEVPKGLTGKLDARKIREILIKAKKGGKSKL

Fibroblast growth factor 2 (Homo sapiens), sequence (P09038 whole entry, looked up): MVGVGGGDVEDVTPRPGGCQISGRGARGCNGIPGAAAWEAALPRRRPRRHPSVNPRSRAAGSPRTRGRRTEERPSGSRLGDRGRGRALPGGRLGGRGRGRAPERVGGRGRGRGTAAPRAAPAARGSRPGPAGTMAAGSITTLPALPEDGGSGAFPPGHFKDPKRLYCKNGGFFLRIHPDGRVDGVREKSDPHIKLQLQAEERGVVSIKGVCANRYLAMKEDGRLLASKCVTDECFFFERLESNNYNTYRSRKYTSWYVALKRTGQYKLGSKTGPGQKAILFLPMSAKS
Concanavalin-A (Canavalia ensiformis), sequence (P02866 whole entry, looked up): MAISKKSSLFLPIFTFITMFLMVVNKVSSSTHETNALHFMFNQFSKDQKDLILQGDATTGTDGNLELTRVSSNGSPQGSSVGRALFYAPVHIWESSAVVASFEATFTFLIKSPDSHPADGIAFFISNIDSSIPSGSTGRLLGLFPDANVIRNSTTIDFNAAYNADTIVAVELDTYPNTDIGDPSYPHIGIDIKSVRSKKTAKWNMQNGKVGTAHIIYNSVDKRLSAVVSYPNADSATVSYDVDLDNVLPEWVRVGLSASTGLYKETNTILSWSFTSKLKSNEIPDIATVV
Albumin (Bos taurus), sequence (P02769 whole entry, looked up): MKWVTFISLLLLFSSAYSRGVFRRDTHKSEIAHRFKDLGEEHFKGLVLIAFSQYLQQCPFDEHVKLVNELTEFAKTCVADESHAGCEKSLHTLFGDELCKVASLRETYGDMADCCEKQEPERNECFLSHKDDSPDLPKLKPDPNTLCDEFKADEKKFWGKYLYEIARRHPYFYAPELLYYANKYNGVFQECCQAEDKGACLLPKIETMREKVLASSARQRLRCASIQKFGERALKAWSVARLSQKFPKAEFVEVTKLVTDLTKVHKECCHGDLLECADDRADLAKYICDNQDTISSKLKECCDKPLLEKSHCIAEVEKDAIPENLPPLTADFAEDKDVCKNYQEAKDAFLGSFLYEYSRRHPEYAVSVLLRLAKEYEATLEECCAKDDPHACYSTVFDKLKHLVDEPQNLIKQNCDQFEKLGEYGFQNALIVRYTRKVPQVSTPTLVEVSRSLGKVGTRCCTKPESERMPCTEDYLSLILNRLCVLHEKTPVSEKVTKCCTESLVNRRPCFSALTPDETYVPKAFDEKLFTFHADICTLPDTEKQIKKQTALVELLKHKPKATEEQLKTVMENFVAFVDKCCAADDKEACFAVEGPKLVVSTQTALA
Focal adhesion kinase 1 (Homo sapiens), sequence (Q05397 whole entry, looked up): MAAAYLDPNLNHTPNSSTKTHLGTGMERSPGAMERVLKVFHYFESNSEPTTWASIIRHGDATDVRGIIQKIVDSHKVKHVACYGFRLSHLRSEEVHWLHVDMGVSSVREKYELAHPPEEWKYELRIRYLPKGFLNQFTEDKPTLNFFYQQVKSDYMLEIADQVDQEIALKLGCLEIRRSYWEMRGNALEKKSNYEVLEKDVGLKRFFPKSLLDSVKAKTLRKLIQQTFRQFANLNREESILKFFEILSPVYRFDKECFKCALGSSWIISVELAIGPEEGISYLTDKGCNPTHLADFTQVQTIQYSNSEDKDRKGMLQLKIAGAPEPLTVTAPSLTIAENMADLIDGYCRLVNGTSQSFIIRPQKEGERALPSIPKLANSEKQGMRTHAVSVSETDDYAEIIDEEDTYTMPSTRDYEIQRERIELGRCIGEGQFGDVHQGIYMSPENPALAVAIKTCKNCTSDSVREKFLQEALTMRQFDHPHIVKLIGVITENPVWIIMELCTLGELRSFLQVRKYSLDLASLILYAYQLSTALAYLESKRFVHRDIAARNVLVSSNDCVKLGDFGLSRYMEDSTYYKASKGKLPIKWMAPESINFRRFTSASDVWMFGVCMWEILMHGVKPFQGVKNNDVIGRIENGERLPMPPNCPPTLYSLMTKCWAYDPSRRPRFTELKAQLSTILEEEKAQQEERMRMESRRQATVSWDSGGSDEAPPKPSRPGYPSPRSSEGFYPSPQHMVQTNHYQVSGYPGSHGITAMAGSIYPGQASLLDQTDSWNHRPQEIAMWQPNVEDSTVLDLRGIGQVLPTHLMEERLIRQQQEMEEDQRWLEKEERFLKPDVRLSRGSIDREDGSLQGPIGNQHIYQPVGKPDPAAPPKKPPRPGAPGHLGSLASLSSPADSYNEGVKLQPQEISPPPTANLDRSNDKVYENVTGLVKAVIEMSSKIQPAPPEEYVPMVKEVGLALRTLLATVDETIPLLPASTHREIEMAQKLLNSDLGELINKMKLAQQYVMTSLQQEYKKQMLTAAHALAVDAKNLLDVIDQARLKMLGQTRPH
Follistatin (Homo sapiens), sequence (P19883 whole entry, looked up): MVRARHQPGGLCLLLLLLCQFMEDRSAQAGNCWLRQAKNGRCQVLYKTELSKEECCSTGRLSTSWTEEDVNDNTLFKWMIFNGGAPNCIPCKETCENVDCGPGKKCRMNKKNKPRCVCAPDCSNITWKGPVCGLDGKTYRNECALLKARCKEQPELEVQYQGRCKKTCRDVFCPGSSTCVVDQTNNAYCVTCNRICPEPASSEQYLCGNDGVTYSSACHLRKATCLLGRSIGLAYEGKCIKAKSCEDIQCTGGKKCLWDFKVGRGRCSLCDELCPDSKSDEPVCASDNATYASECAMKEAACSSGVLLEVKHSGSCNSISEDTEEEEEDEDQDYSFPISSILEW

SMILES	composite z-score (Albumin (Bos taurus))	composite Z-score [1]	composite z-score [2]	composite z-score [3]	composite z-score [4]	composite z-score [5]	composite z-score [6]	composite z-score (Sam68 (KHDRBS1))	composite z-score [7]	composite z-score [8]	composite z-score [9]	composite z-score [10]	composite z-score [11]	composite z-score [12]	composite z-score [13]	composite z-score [14]	z-score [15]	composite z-score (Lefty1)	composite z-score [16]	z-score [17]
CC(CO)N1C(=O)[C@@H]2C3C(=O)OCCC/C=C\[C@H]3OC23C=CCN(Cn2nnc4ccccc42)C(=O)[C@@H]13 (stereo not given in full)	0.717	0.323 (inactive)	-0.192	-0.14	0.869	-0.202	-0.237	-1.07	0.034	-1.01	3.15	-0.589	-0.923	-0.326	-0.171	-0.614	0.918	-0.13	-0.276	0.196 (inactive)
CCOC(=O)C1=C[C@@H](c2ccccc2)N(S(=O)(=O)c2ccc(C)cc2)[C@H]1c1cccc(Cl)c1	0.895	-0.101 (inactive)	0.224	0.152	0.703	-0.102	0.882	1.31	-0.599	1.11	2.44	1.17	0.283	0.612	0.938	0.111	3.78	0.465	1.31	1.18 (inactive)
CN1C2C=C(CCCO)C(C3C(=O)N(C(N)=O)C(=O)C32)C1c1cccs1 (stereo not given)	-0.435	-0.394 (inactive)	-0.179	0.61	0.409	0.924	-0.212	0.226	1.51	-0.0398	0.738	0.151	-0.111	-0.451	0.044	-0.22	-0.405	0.38	-0.303	-0.655 (inactive)
COC(=O)[C@@]1(Cc2ccccc2)[C@H]2c3cc(C(=O)N4CCCC4)n(Cc4cc(F)cc5c4OCOC5)c3C[C@H]2CN1C(=O)c1ccccc1	1.11	0.143 (inactive)	0.218	0.163	0.553	2.57	0.141	0.797	-0.233	0.511	0.69	1.24	0.366	0.963	-0.0178	-0.575	0.487	-0.359	0.711	0.827 (inactive)
COC(=O)[C@@]1(Cc2ccc(OC)cc2)[C@H]2c3cc(C(=O)N4CCCC4)n(CCc4cc5ccccc5[nH]4)c3C[C@H]2CN1C(=O)c1ccccc1	1.01	1.33 (inactive)	0.353	0.213	0.587	3.04	0.816	1.31	-0.65	1.13	2.2	1.25	0.832	0.98	1.18	0.754	1.3	-0.246	1.05	1.91 (inactive)
